# From the supplement of paper PMC10849652
# The full data set covers some 7,900 targets. This sample favours those with a hit. About 0.6% of all pairs of compound and target were hits. Unmarked numbers belong to inactive results.
# Experiments:
# Assay in all cases: log2 fold change, soluble protein after heating vs DMSO (PISA); higher = thermal stabilisation; K562 cells, 10 uM, 30 min; active = over 0.2 and 3.5 SD of the protein, either way, in both replicates (recomputed)
# [1] = compound: CC[C@@H]1C(=O)N(C)c2cnc(Nc3ccc(C(=O)NC4CCN(C)CC4)cc3OC)nc2N1C1CCCC1
# Procedure, shortened: (§1)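 K562 cells (2×10^6 cells/mL) were treated with 10 μM compound for 30 min, and aliquots were heated for 3 min over 48°C-58°C. Pooled aliquots were extracted in PBS with 0.5% NP-40 at 4°C, and the supernatant after 21,000xg for 90 min was measured by TMTpro 16plex LC-MS/MS with channel sums equalised. Reported thermal stability, relative to control samples and from duplicates, is a log2 fold change.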
# volasertib = compound: CC[C@@H]1C(=O)N(C)c2cnc(Nc3ccc(C(=O)N[C@H]4CC[C@H](N5CCN(CC6CC6)CC5)CC4)cc3OC)nc2N1C(C)C [volasertib]
# Procedure, shortened: as §1
# [2] = compound: CC[C@H](C)N1C=C(C2=C(C=C(C=C21)C3=CN=C(C=C3)N4CCNCC4)C(=O)NCC5=C(C=C(NC5=O)C)C)C
# Procedure, shortened: as §1
# epoxomicin = compound: CC[C@H](C)[C@@H](C(=O)N[C@@H]([C@@H](C)O)C(=O)N[C@@H](CC(C)C)C(=O)[C@]1(CO1)C)NC(=O)[C@H]([C@@H](C)CC)N(C)C(=O)C [epoxomicin]
# Procedure, shortened: as §1
# [3] = compound: CCn1c(C(=O)N(C2CC2)C2CC2)cc2c3c(ncn3C)c(Nc3cc(C)n(C)n3)nc21
# Procedure, shortened: as §1
# [4] = compound: CCn1cc(-c2ccnc3[nH]c(-c4cccc(CN(C)C)c4)cc23)c(-c2ccc(NC(=O)N(C)C)cc2)n1
# Procedure, shortened: as §1
# [5] = compound: CN(C)CC(=O)Nc1ccc2[nH]c(=O)c3ccccc3c2c1
# Procedure, shortened: as §1
# rosiglitazone = compound: CN(CCOC1=CC=C(C=C1)C[C@H]2C(=O)NC(=O)S2)C3=CC=CC=N3 (racemic) [rosiglitazone]
# Procedure, shortened: as §1
# [6] = compound: CN1C2=C(C3=C1C(=O)N(N=C3)CC4=CC(=CC=C4)N)SC(=C2)S(=O)C
# Procedure, shortened: as §1
# [7] = compound: CN1CCC(CNc2ccc3ncc(-c4cccc(OC(F)(F)F)c4)n3n2)CC1
# Procedure, shortened: as §1
# saracatinib = compound: CN1CCN(CCOc2cc(OC3CCOCC3)c3c(Nc4c(Cl)ccc5c4OCO5)ncnc3c2)CC1 [saracatinib]
# Procedure, shortened: as §1
# sotrastaurin = compound: CN1CCN(c2nc(C3=C(c4c[nH]c5ccccc45)C(=O)NC3=O)c3ccccc3n2)CC1 [sotrastaurin]
# Procedure, shortened: as §1
# alvocidib = compound: CN1CC[C@H](c2c(O)cc(O)c3c(=O)cc(-c4ccccc4Cl)oc23)[C@H](O)C1 [alvocidib]
# Procedure, shortened: as §1
# Tubastatin A = compound: CN1CCc2c(c3ccccc3n2Cc2ccc(C(=O)NO)cc2)C1 [Tubastatin A]
# Procedure, shortened: as §1
# [8] = compound: CNC(=O)C1=CC=CC=C1NC2=NC(=NC=C2Cl)NC3=C(C=C(C=C3)N4CCOCC4)OC
# Procedure, shortened: as §1
# defactinib = compound: CNC(=O)c1ccc(Nc2ncc(C(F)(F)F)c(NCc3nccnc3N(C)S(C)(=O)=O)n2)cc1 [defactinib]
# Procedure, shortened: as §1
# rucaparib = compound: CNCc1ccc(-c2[nH]c3cc(F)cc4c3c2CCNC4=O)cc1 [rucaparib]
# Procedure, shortened: as §1
# [9] = compound: CNc1nc(-c2ccc3c(N)n[nH]c3c2)cc(N2C[C@@H](C(=O)NC3CCCCC3)CC[C@H]2C)n1
# Procedure, shortened: as §1
# encorafenib = compound: COC(=O)N[C@@H](C)CNc1nccc(-c2cn(C(C)C)nc2-c2cc(Cl)cc(NS(C)(=O)=O)c2F)n1 [encorafenib]
# Procedure, shortened: as §1
# [10] = compound: COC(=O)[C@H](CCSC)NC(=O)C1=C(C=C(C=C1)NC[C@H](CS)N)C2=CC=CC=C2
# Procedure, shortened: as §1
# Chain of UniProt Q5T9A4 (Q5T9A4 whole entry, looked up): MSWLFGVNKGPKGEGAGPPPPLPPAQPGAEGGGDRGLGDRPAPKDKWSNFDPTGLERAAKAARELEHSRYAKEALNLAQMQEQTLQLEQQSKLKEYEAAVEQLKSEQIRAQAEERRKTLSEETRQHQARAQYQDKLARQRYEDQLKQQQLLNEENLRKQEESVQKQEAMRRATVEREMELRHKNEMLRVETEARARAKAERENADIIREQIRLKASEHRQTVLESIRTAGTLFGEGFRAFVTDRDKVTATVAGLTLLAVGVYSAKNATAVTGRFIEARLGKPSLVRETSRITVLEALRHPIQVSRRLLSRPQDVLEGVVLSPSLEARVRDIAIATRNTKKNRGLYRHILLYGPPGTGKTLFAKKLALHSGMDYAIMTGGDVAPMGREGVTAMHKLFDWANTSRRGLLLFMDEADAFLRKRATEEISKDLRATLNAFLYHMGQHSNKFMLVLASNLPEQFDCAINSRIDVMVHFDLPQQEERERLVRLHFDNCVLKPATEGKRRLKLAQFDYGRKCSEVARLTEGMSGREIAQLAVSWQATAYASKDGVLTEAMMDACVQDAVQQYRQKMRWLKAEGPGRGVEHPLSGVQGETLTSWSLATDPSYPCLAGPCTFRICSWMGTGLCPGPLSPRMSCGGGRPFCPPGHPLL
# Chain of UniProt P10398 (P10398 whole entry, looked up): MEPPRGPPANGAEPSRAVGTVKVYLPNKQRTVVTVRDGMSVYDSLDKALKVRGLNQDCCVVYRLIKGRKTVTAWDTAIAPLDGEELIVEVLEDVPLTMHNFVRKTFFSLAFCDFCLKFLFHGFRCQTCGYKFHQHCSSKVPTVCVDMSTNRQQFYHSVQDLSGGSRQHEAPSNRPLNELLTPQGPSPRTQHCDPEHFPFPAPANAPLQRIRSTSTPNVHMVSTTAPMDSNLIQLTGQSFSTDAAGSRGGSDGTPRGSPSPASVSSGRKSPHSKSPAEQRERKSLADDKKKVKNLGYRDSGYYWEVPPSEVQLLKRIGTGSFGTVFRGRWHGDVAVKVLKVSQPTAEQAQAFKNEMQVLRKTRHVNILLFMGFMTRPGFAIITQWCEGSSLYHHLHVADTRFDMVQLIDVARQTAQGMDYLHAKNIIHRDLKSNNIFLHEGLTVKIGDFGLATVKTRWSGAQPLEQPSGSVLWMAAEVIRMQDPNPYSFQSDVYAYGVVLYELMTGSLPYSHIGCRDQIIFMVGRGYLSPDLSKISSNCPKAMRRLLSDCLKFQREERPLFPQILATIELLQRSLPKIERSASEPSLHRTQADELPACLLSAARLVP
# Chain of UniProt Q8N6D5 (Q8N6D5 whole entry, looked up): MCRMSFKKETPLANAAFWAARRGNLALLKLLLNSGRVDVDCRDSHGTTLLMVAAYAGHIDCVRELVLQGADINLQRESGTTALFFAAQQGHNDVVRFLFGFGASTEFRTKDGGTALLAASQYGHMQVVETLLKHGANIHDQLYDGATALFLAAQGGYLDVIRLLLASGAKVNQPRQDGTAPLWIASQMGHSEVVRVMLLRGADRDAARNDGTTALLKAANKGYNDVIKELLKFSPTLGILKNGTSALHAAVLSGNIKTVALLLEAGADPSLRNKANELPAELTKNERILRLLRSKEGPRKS
# Chain of UniProt P52895 (P52895 whole entry, looked up): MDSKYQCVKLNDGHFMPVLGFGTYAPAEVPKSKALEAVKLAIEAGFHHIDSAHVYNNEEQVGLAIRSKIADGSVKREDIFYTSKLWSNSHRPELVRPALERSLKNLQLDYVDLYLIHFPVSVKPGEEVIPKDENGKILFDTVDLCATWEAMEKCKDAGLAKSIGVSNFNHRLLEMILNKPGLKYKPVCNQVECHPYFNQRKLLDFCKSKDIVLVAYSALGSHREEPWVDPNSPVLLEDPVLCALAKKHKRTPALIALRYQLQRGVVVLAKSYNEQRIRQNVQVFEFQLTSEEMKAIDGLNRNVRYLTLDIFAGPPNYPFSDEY
# Chain of UniProt Q14137 (Q14137 whole entry, looked up): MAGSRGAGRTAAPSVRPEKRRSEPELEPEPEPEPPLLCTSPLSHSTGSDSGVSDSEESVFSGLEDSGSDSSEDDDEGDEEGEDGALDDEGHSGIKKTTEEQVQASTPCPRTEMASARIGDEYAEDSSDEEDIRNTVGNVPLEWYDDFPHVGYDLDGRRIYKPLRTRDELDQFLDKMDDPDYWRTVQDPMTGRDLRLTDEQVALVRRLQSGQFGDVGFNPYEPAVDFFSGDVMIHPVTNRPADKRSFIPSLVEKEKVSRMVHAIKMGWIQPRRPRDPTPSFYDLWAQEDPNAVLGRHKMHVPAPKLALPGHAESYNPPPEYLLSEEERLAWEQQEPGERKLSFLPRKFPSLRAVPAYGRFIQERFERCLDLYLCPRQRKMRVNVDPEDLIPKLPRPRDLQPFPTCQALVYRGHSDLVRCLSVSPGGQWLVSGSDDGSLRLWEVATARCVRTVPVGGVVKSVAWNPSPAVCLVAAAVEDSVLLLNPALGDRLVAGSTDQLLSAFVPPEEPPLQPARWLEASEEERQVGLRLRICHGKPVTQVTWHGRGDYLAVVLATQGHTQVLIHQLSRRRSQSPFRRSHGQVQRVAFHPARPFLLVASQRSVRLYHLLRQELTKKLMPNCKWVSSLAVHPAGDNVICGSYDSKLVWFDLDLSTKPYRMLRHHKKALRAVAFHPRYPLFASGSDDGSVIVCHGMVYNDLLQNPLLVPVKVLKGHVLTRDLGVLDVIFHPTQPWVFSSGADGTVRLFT
# Chain of UniProt O43861 (O43861 whole entry, looked up): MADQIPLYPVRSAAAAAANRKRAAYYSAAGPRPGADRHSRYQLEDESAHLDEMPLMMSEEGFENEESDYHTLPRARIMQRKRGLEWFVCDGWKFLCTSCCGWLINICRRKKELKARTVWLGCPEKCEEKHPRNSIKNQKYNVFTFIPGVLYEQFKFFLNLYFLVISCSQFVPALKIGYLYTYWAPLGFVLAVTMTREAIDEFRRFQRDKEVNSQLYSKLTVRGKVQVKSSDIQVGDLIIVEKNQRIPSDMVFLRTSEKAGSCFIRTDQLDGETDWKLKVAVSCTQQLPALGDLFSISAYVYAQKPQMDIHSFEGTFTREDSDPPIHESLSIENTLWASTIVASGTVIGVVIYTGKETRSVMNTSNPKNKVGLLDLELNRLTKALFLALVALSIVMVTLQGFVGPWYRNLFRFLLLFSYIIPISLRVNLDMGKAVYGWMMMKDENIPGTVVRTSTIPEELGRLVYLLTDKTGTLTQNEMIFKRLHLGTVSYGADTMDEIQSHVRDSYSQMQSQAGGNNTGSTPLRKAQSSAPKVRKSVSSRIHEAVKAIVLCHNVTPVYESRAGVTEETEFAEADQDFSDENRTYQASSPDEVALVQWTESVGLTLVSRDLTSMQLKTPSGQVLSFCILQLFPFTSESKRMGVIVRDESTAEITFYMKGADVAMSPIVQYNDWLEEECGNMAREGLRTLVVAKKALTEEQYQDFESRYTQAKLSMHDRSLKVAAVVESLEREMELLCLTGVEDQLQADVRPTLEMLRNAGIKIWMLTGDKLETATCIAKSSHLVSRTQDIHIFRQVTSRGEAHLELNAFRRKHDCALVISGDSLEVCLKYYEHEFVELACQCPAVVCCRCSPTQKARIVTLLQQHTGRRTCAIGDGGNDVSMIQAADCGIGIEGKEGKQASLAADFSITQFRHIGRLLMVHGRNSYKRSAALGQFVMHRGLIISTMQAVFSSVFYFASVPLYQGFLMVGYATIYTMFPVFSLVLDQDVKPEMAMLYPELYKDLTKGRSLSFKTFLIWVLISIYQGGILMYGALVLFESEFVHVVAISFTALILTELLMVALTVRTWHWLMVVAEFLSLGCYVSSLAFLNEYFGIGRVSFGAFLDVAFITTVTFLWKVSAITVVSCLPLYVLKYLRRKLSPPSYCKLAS
# Chain of UniProt Q14457 (Q14457 whole entry, looked up): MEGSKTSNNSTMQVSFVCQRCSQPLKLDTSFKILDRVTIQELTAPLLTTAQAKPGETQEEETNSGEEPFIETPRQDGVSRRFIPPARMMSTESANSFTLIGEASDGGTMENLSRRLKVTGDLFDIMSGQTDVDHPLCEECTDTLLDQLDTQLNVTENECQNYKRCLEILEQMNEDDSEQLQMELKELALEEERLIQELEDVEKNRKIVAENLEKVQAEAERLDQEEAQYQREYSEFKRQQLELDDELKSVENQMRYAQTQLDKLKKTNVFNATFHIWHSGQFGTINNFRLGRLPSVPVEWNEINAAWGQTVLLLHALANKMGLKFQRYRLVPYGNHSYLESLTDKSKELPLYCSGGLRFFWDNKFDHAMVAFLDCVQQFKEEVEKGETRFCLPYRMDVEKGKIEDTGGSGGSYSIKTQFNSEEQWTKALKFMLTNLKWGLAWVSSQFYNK
# Chain of UniProt Q9UKG1 (Q9UKG1 whole entry, looked up): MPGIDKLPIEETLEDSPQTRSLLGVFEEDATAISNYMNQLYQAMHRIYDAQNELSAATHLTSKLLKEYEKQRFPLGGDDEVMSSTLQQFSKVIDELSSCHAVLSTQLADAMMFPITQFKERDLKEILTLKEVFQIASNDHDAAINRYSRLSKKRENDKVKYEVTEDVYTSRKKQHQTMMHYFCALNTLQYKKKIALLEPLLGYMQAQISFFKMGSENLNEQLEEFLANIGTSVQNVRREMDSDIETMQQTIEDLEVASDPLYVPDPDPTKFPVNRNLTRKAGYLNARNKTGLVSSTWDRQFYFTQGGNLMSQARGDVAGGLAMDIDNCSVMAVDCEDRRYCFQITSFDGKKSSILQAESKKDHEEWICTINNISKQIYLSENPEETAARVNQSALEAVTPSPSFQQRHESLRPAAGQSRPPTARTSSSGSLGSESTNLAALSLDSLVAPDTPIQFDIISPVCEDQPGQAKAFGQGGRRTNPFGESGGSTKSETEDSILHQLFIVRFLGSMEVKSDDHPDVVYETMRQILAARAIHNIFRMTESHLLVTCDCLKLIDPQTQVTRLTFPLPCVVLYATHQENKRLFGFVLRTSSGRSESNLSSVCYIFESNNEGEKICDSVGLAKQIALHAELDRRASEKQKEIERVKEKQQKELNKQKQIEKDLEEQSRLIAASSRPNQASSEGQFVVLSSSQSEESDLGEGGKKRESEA
Target,log2 fold change [1],log2 fold change (volasertib),log2 fold change [2],log2 fold change (epoxomicin),log2 fold change [3],log2 fold change [4],log2 fold change [5],log2 fold change (rosiglitazone),log2 fold change [6],log2 fold change [7],log2 fold change (saracatinib),log2 fold change (sotrastaurin),log2 fold change (alvocidib),log2 fold change (Tubastatin A),log2 fold change [8],log2 fold change (defactinib),log2 fold change (rucaparib),log2 fold change [9],log2 fold change (encorafenib),log2 fold change [10]
BMP2K (UniProt Q9NSY1),0.13,0.115,-0.02,-0.053,0.269,0.023,-0.058,-0.044,0.008,0.656 (active),0.071,0.023,0.088,0.015,0.183,0.179,0.064,-0.029,-0.069,-0.012
AKR1C2 (UniProt P52895),0.27,0.087,0.03,-0.139,-0.039,0.002,-0.006,-0.001,0.568 (active),-0.016,-0.108,-0.009,0.08,0.111,0.052,0.146,0.146,0.047,0.094,-0.06
ARAF (UniProt P10398),0.053,0.311,0.129,0.013,-0.041,-0.002,0.054,0.047,-0.025,-0.132,0.037,-0.022,0.013,-0.004,-0.084,-0.023,0.01,0.023,0.177,-0.067
ANAPC2 (UniProt Q9UJX6),-0.071,-0.338 (active),0.023,-0.031,-0.027,-0.018,0.004,0.191,0.03,-0.001,-0.003,-0.084,-0.02,0.009,-0.011,-0.049,0.027,-0.063,0.124,0.006
APPL1 (UniProt Q9UKG1),-0.149,-0.317 (active),0.058,-0.044,0.038,-0.021,0.02,0.044,-0.113,-0.065,0.029,-0.004,-0.179,0.002,0.027,0.037,-0.095,-0.03,0.03,-0.029
BOP1 (UniProt Q14137),-0.072,-0.328,0.019,0.002,-0.023,-0.075,0.009,-0.053,0.228,0.141,0.011,-0.043,-0.082,-0.013,0.015,-0.157,0.066,-0.016,0.155,0.046
BECN1 (UniProt Q14457),0.069,-0.003,0.029,0.07,0.053,-0.107,-0.003,0.013,0.024,0.009,0.013,-0.038,-0.262,-0.065,-0.029,-0.054,-0.014,-0.013,0.001,0.018
ALDH1B1 (UniProt P30837),-0.036,0.05,-0.005,0.032,-0.05,-0.113,0.001,0.048,-0.095,0.058,-0.015,0.001,-0.093,0.014,0.002,-0.055,-0.015,0.062,0.013,-0.042
AKT2 (UniProt P31751),-0.017,-0.253,0.128,0.079,-0.061,-0.175,-0.026,0.082,-0.038,-0.119,-0.012,-0.068,-0.005,0.01,0.042,-0.009,-0.058,-0.102,0.015,0.013
ARFGAP1 (UniProt Q8N6T3),-0.182,-0.545 (active),0.056,0.026,-0.042,0.008,0.036,-0.003,-0.016,0.068,-0.021,-0.086,-0.029,0.034,0.068,-0.158,-0.048,-0.087,0.068,-0.044
ATP9B (UniProt O43861),-0.002,-0.15,-0.125,0.055,-0.204,-0.023,0.013,0.08,0.013,-0.109,0.13,-0.185,0.008,-0.055,-0.02,-0.025,0.081,-0.027,0.058,0.06
AKAP8L (UniProt Q9ULX6),-0.14,-0.394 (active),0.059,0.072,-0.074,-0.039,0.043,0.101,0.171,-0.25,-0.127,-0.203,-0.21,0.055,-0.097,-0.477 (active),-0.008,0.027,0.025,0.049
ANKRD29 (UniProt Q8N6D5),-0.021,-0.27,-0.152,0,-0.137,-0.233,0.025,0.111,-0.039,-0.043,-0.089,-0.011,-0.016,0.27,-0.02,-0.04,-0.227,0.118,0,-0.038
ATAD3B (UniProt Q5T9A4),-0.076,-0.167,0.093,-0.045,-0.018,0.112,-0.026,0.005,0.167,-0.339 (active),-0.047,-0.101,0.091,-0.009,-0.084,0.096,0.25,0,0.125,0.033
BZW1 isoform 3 (UniProt Q7L1Q6),-0.273,-0.82 (active),0.114,0.019,-0.128,-0.041,0.104,0.063,0.068,-0.33,-0.083,-0.207,-0.098,0.047,-0.054,-0.141,0.128,0.027,0.158,-0.1
ACADVL isoform 3 (UniProt P49748),0.119,0.099,-0.007,0.025,0.008,-0.014,0.004,-0.004,-0.054,-0.045,0.027,0.056,-0.031,-0.028,-0.022,-0.011,-0.007,0.008,-0.021,-0.001
